Experimental data taken from PubChem BioAssay AID624417 (National Center for Advancing Translational Sciences (NCATS), 2012).
Screen size: about 410,000 compounds; about 6,400 (1.6%) were called active. Where a call stands in place of a potency, no number is given. About 20% were inconclusive and are not listed. Calls follow the shape of the dose curve; as a rule, active = well fitted inhibition curve with a large enough effect; inconclusive = small, poorly fitted or top-dose-only effect; inactive = no such curve, though single readings can be large or run the other way. The sample as a whole holds a higher share of actives than the screen did.

Molecular target: Glucagon-like peptide 1 receptor (Homo sapiens) (UniProt P43220)
Experiment: qHTS of GLP-1 Receptor Inverse Agonists (Inhibition Mode); also: nearly all actives have a fitted effect of over 55% in size
Settings: HEK293 GLP-1R CRE-luciferase, luminescence, 24 h, GLP-1R form is constitutively active; series mostly up to 38.3 µM
Procedure, shortened: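 qHTS in 1536-well format: reporter HEK293 cells expressing constitutive GLP-1R activity in DMEM + 10% Nu serum, 24 hr with compounds at 37 deg C, luminescence read after 12 min with detection reagent.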
Potency is read from the fitted curve at half-maximal effect.

Chain of Glucagon-like peptide 1 receptor (Homo sapiens) (P43220 whole entry, looked up): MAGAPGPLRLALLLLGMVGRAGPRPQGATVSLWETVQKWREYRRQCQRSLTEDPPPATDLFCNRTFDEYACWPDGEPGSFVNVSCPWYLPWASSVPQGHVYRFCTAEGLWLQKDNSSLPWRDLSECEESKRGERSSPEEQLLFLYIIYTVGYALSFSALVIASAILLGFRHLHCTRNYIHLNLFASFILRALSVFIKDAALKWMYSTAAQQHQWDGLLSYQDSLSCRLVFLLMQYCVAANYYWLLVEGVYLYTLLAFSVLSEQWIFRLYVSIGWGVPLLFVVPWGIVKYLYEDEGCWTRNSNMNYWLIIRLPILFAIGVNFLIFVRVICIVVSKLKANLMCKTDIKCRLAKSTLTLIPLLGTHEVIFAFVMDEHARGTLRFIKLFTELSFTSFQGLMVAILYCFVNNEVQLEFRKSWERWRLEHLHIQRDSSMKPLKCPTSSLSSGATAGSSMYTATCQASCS

Structure (SMILES)	Potency
Cc1c(C(=O)NCC2CC2)sc(=O)n1Cc1cccc(F)c1	inactive
O=C(NC1(C(F)(F)F)N=C(c2ccccc2)N(C2CCCCC2)C1=O)c1ccccc1F (stereo unspecified)	11.2 µM (active)
COc1ccc(Cl)cc1NC(=O)CN(C)C(=O)c1cn(-c2ccccc2)nc1-c1cccs1	inactive
COc1ccc(C)cc1N(CC(=O)N1CCC(C)CC1)S(=O)(=O)c1ccc(C)cc1	inactive
CCCNC(=O)C1(C)CCCN(Cc2cccc(C(F)(F)F)c2)C1 (stereo unspecified)	inactive
C[C@H](NC(=O)OC(C)(C)C)c1nnc(SCC(=O)Nc2ccc(Br)cc2)o1	inactive
O=C(O)c1ccc(N=NN2CCOCC2)cc1	inactive
CCOc1ccc(CCN2C(=O)C(=O)N([C@@H](Cc3ccc(O)cc3)CN3CCC[C@H]3CN3C(=O)C(=O)NC[C@@H]3CC(C)C)C[C@@H]2Cc2ccccc2)cc1	inactive
O=C(CN1CCN(Cc2ccccc2)CC1)Nc1ccc(F)c(F)c1	inactive
Cc1ccn(CC(=O)NC2CCCN(Cc3ccccc3F)C2)n1 (stereo unspecified)	inactive
Cc1ccc(S(=O)(=O)NN=C2CC(C)(C)CC(=O)C2(C)C)cc1	inactive
COc1ccc(NC(=O)COC(=O)C2COc3ccccc3O2)cc1 (stereo unspecified)	inactive
Cc1cccc(-c2nc(Nc3ccc(O)cc3)c3ccccc3n2)c1	2.82 µM (active)
COC(=O)C[C@@H]1C=C[C@@H](NS(=O)(=O)c2cccc(OC)c2)[C@@H](CO)O1	inactive
Cc1ccc(OCCOc2cccc(/C=N/NC(N)=O)c2)cc1	inactive
CN1CCN(c2ncc3c(n2)CC(c2ccccc2F)CC3=O)CC1 (stereo unspecified)	3.98 µM (active)
Cc1ccc(-n2c(C)cc(C(=O)CSc3nnc4ccccn34)c2C)cc1	8.91 µM (active)
CC(=O)Nc1c(-c2ccc(C)cc2)nc2ccc(Cl)cn12	inactive
CCc1cc(-c2nnn(CCC3COCCO3)c2CC)ccc1-c1cn(Cc2ccc3ccccc3c2)nn1 (stereo unspecified)	inactive
Cc1ccc(Cn2cc(CN3CC(N4CCN(C)CC4)CS3(=O)=O)nn2)cc1 (stereo unspecified)	inactive
O=C(CNS(=O)(=O)c1cccc(C(F)(F)F)c1)Nc1ccccc1F	inactive
CCCCOc1ccc(CSC(=N)N)cc1[N+](=O)[O-]	inactive
Cc1nc2ccccc2c(C(=O)O)c1-c1ccccn1	inactive
CN(C)S(=O)(=O)c1cccc(NC(=O)Cc2ccsc2)c1	inactive

Structure (SMILES)	Potency
O=C(COc1ccc(S(=O)(=O)Nc2cccc(C(F)(F)F)c2)cc1)N1CCOCC1	inactive
O=C(NCc1ccncc1)NC12CC3CC(CC(C3)C1)C2	inactive
CC1(C(=O)NS(=O)(=O)c2ccc(C#N)cc2)CCN1C(=O)c1ccc(C2CCCCC2)cc1 (stereo unspecified)	inactive
O=C(NC1CCCC1)C1c2ccccc2OCC(=O)N1Cc1ccccc1 (stereo unspecified)	inactive
CC(C)(C)c1ccc(CN2C(=O)c3ccccc3S2(=O)=O)cc1	10 µM (active)
O=C(C1CCN(S(=O)(=O)c2cccs2)CC1)N1CCCCCC1	inactive
COc1ccc(Cl)cc1-n1c(C)cc(C(=O)OCC(=O)N2CC(=O)Nc3ccccc32)c1C	10 µM (active)
CC1=C(C(=O)N2CCOCC2)CC(CC(=O)NCC2CCCCC2)C(=O)N1Cc1ccc(F)cc1 (stereo unspecified)	inactive
COc1cccc(C2c3[nH]c4ccccc4c3CCN2Cc2cccc(C)n2)c1 (stereo unspecified)	11.2 µM (active)
O=S(=O)(c1ccc2ccccc2c1)N1CCN(S(=O)(=O)N2CCOCC2)CC1	inactive
COc1cc(NC(=O)C2=C(C)OCCS2)c(Cl)cc1C(=O)NCCCN1CCCC(C)C1 (stereo unspecified)	inactive
O=C1OCCOC2CCCc3oc(-c4ccccc4)c1c32 (stereo unspecified)	inactive
CN(Cc1ccccc1F)c1cc2c(c3c1ccn3C)C1CCC2O1 (stereo unspecified)	inactive
OC[C@@H]1CN(Cc2ccncc2)C[C@H](n2cnc3c(N4CCN(c5ccccc5)CC4)ncnc32)O1	inactive
COc1ccc(NC(=O)CSc2nccn2Cc2ccc3c(c2)OCO3)cc1	inactive
Cc1ccc(NC(=O)COC(=O)CN2CCSC2=O)cc1F	inactive
Cc1ccc(C(O)c2ncc(-c3ccccc3F)[nH]2)cc1F (stereo unspecified)	inactive
COc1ccc(NC(=O)CSc2nnnn2-c2cccc(OC)c2)cc1	inactive
CC1(C(=O)Nc2cccnc2)Cc2c(-c3ccccc3)ccnc2O1 (stereo unspecified)	inactive
Cc1ccc(/C=C2\SC(=S)N(CCC(=O)Nc3ccc(O)cc3)C2=O)cc1	inactive
COc1ccc(N2CCC(N3CCN(C)C(CCO)C3)CC2)cc1 (stereo unspecified)	inactive
O=C(NCCC1CCCCN1S(=O)(=O)c1cccs1)C(=O)Nc1ccc(F)cc1F (stereo unspecified)	6.31 µM (active)
Cc1noc(C)c1NC(=O)N(C)C[C@@H]1Oc2cc(Br)ccc2S(=O)(=O)N([C@@H](C)CO)C[C@H]1C	inactive
Nc1[nH]c(C(=O)c2ccccc2)c(-c2ccncc2)c1C(=O)NCc1cccc2ccccc12	inactive

Structure (SMILES)	Potency
Cc1noc(C)c1S(=O)(=O)N(C)C[C@H]1OCCCC[C@@H](C)Oc2ccc(NC(=O)CCCN(C)C)cc2C(=O)N([C@H](C)CO)C[C@@H]1C	inactive
CCc1cccc(NC(=O)CCCN2C(=O)C(c3ccccc3)Oc3cccnc32)c1 (stereo unspecified)	7.94 µM (active)
CCCc1c(C(=O)O)cnn1-c1ccc(Cl)cc1	inactive
O=C(Nc1cccc(-c2cccc(Cl)c2)c1)C1CCN(C2CCC2)CC1	6.31 µM (active)
Cc1cccc(CN2CCN(C3CN(Cc4cn(Cc5ccccc5F)nn4)S(=O)(=O)C3)CC2)c1 (stereo unspecified)	inactive
O=C(NN=Cc1ccccc1O)NN=Cc1ccccc1O	inactive
Clc1ccc(-c2cccc3nccn23)cc1	inactive
COc1cccc(NC(=O)[C@H](Cc2c[nH]c3ccccc23)NC(=O)[C@@H]2Cc3ccccc3CN2)c1	3.98 µM (active)
COc1ccc(NC(=O)[C@H](NC(=O)[C@@H]2Cc3ccccc3CN2)c2ccccc2)cc1	inactive
Clc1ccc(COn2c(-c3ccc(Cl)cc3Cl)nc3ncccc32)cc1	10 µM (active)
C=CCOC(=O)N1CCC2CC1c1cc(-c3ccc(OC)cc3)ccc12 (stereo unspecified)	10 µM (active)
Cc1cccc(C)c1NC(=O)COC(=O)c1c(C)nn(-c2ccccc2)c1C	inactive
Cc1nnsc1C(=O)NCc1c(F)cccc1Cl	inactive
Cc1ccccc1Cn1c(C)c(C(=O)NCc2cccc(C(F)(F)F)c2)sc1=O	inactive
COc1cc(C=NC2CCCCC2)ccc1O	inactive
O=C(NNC(=O)c1ccccc1O)c1ccccc1O	5.01 µM (active)
CCc1c(N=O)c(-c2ccccc2)n(O)[n+]1[O-]	inactive
O=c1[nH][nH]c2c1[C@H](c1ccc(Cl)cc1)O[C@H](CCc1ccccc1)C2	10 µM (active)
CC1(C(=O)NS(=O)(=O)Cc2cccc(Cl)c2)CCN1C(=O)Cc1ccccc1 (stereo unspecified)	inactive
CCc1ccc(Nc2ncc3c(n2)CC(c2ccco2)CC3=O)cc1 (stereo unspecified)	inactive
Cc1c(C)n(Cc2ccc(Cl)cc2)c2ccc(C(=O)NCCc3ccc(S(N)(=O)=O)cc3)cc12	inactive
O=C(CSc1ccccc1)Nc1cc(Cl)ccc1Oc1ccccc1	11.2 µM (active)
CC(C)(C)OC(=O)N1CCN(C(=O)c2[nH]c(C(F)(F)F)nc2-c2ccccc2)CC1	inactive
Cc1cc(C)c(S(=O)(=O)NN=C2c3ccccc3[C@H]3Cc4csc[n+]4[C@@H]23)c(C)c1	inactive

Structure (SMILES)	Potency
COc1ccc(S(=O)(=O)N2CCC(C(=O)NCCC(=O)NCCc3cccc(F)c3)CC2)cc1	inactive
CC1=C(C)CC(C(=O)NNC(=O)c2ccccc2O)C(C(=O)O)C1 (stereo unspecified)	inactive
Cc1cc(C)cc(NC(=O)CSCc2cnn(-c3ccccc3)c2-n2cccc2)c1	inactive
CCc1nc2ccc(C(=O)NCCNC(C)=O)cn2c1N(CC)Cc1cccc(Br)c1	inactive
Cc1cccc([C@@H]2[C@@H]3C(=O)N(Cc4ccccc4)C(=O)[C@@H]3[C@]3(Cc4ccc(Cl)cc4)C(=O)N(c4cccc(Cl)c4)C(=O)N23)c1	inactive
Cc1sc2ncnc(N3CCC(C(=O)Nc4nc5ccc(Cl)cc5s4)CC3)c2c1C	inactive
Cn1nccc1C(=O)N1CCCC(C(=O)c2ccc(Oc3ccccc3)cc2)C1 (stereo unspecified)	3.55 µM (active)
O=C1[C@H]2[C@@H](c3ccc(C(F)(F)F)cc3)N[C@]3(CCCN(Cc4ccc(Br)cc4)C3=O)[C@H]2C(=O)N1Cc1ccccc1	2.82 µM (active)
Cn1c(C(=O)NCCCN2CCN(c3cccc(Cl)c3)CC2)cc2c(=O)n(C)c3ccccc3c21	inactive
O=[N+]([O-])c1ccc(CN2CC(N3CC=CC3)CS2(=O)=O)cc1 (stereo unspecified)	inactive
Cc1cccc(S(=O)(=O)N(C)C[C@@H]2OCc3cnnn3CCCC(=O)N([C@H](C)CO)C[C@@H]2C)c1	inactive
OC[C@@H]1CN(C2CCCC2)C[C@H](n2cnc3c(NC4CCC4)ncnc32)O1	inactive
CCCCn1nnnc1C(c1cccc(OC)c1OC)N1CCN(C/C=C/c2ccccc2)CC1 (stereo unspecified)	inactive
O=C(OCCN1CCOCC1)C1(c2ccccc2)CCCCC1	inactive
CCN(CC)CCN(C(=O)c1cccc([N+](=O)[O-])c1)c1nc2ccc(OC)cc2s1	inactive
Cc1ccccc1NC(=O)CNc1ccccc1N1CCCCC1	7.94 µM (active)
Cc1ccc(C)c(NC(=O)CN(C)C(=O)COc2ccc3ccccc3c2)c1	inactive
CCCCCCN1C[C@@H](O)[C@H](n2cc(COC(=O)c3ccccc3)nn2)C[C@@H]1c1ccc(Cl)cc1	inactive
COc1cccc(N2CCN(C(=O)CCCCCn3c(=O)[nH]c4ccccc4c3=O)CC2)c1	inactive
C[C@@H]1CN([C@@H](C)CO)C(=O)c2cc(NS(C)(=O)=O)ccc2O[C@@H](C)CCCCO[C@H]1CN(C)C(=O)Nc1ccc2c(c1)OCO2	inactive
Cc1ccc(C)c(OCC(=O)NNC(=O)C2CCC2)c1	inactive
O=C(NC1CCCC1)C1c2ccccc2OCC(=O)N1CC(F)(F)F (stereo unspecified)	inactive
COc1cc(C)c(CN2CCN(C(=O)CCC(=O)c3ccc(C)s3)CC2)cc1OC	inactive
CC1(C)OC(=O)C2=C(C[C@@H](C3CC3)O[C@H]2c2ccc(Cl)cc2)O1	inactive
